Compound in this test: Nc1nc2c(ncn2[C@@H]2O[C@H](COP(=O)(O)OP(=O)(O)OP(=O)(O)O)[C@@H](O)[C@H]2O)c(=O)[nH]1 [guanosine triphosphate]
The test is described as follows: NP40-soluble protein abundance relative to vehicle (solubility fold change) (ratio); higher = more soluble protein in presence of GTP. The essentials:
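In three independent experiments, Jurkat crude lysate made by Dounce homogenisation was treated for 10 min at room temperature and then 3 min at 37 °C with eight concentrations ranging from 0.1 to 10 mM. It was then solubilised with 0.8% NP40 plus benzonase for 60 min at 4 °C and ultracentrifuged. The supernatant was TMT-labelled for LC-MS/MS, and each value is the fold change against the detergent-processed vehicle for the same replicate, using vsn-normalised intensities.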

± gives the standard deviation of the averaged measurements. About 5,400 targets were measured; listed, in parts, are those with the largest changes and a random draw of the rest.

Sequence of UniProt Q86WQ0 (Q86WQ0 whole entry): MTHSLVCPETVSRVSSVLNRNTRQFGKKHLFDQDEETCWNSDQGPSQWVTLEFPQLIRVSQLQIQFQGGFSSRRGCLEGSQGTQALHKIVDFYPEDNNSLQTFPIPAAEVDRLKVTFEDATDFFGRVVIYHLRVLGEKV
Sequence of UniProt Q8NI27 (Q8NI27 whole entry): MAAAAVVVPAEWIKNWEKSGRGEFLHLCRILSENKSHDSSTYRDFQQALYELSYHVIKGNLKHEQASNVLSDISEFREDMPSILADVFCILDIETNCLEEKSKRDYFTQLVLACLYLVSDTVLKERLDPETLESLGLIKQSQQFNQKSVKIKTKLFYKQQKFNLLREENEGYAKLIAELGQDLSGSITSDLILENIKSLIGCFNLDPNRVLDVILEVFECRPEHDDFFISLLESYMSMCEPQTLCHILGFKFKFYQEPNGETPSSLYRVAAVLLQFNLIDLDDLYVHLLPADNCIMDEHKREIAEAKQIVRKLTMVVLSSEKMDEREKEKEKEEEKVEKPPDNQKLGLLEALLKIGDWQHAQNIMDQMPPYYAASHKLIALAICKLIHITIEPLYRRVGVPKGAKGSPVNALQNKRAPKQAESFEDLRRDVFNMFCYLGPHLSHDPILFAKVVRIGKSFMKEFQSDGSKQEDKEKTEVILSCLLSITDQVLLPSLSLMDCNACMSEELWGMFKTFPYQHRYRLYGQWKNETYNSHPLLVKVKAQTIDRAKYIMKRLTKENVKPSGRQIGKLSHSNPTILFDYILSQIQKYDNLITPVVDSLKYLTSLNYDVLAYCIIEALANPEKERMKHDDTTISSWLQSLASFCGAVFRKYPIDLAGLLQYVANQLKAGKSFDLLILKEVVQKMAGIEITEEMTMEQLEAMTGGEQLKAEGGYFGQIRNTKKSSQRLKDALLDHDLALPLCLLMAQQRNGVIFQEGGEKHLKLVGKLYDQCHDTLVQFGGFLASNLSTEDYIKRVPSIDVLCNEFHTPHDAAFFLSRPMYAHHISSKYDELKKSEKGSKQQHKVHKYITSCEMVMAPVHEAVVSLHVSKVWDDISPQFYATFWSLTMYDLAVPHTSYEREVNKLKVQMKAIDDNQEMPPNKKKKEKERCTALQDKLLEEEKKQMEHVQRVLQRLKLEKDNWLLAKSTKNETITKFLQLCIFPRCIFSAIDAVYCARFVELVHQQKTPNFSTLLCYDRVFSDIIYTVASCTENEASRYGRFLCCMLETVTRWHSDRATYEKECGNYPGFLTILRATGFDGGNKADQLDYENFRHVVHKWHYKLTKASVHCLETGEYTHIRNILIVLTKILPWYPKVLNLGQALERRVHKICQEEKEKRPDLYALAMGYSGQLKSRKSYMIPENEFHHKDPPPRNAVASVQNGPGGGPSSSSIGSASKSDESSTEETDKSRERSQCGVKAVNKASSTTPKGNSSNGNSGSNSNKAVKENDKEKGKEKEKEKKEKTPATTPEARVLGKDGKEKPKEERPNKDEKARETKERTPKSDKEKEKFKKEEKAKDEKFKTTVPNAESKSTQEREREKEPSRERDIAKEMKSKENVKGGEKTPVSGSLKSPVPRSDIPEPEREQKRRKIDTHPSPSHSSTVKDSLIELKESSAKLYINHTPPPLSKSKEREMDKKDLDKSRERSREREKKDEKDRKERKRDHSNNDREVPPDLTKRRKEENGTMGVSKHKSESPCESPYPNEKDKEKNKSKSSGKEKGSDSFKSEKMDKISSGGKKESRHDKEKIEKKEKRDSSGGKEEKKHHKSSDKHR
Sequence of UniProt P63151 (P63151 whole entry, one chain of several): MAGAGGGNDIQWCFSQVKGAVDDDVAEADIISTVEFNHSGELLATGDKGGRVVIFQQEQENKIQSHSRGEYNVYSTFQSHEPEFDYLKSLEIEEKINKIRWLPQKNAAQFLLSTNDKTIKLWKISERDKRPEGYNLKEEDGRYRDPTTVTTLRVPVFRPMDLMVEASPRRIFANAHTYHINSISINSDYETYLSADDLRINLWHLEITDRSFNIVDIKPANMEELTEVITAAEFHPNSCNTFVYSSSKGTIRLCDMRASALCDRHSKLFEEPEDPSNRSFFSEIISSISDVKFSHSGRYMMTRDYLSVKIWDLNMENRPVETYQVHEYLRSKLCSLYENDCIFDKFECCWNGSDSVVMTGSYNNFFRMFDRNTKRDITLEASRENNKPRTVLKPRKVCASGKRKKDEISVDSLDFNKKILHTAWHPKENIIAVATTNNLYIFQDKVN
Sequence of UniProt Q8NCW5 (Q8NCW5 whole entry): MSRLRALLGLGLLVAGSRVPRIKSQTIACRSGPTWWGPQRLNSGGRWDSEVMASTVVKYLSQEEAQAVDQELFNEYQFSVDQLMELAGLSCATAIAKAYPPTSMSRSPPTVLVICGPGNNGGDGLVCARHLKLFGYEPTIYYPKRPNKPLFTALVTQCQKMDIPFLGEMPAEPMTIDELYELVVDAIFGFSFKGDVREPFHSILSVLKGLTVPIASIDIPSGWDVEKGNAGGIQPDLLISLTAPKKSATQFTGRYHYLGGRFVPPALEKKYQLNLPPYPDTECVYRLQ
Sequence of UniProt Q86U70 (Q86U70 whole entry): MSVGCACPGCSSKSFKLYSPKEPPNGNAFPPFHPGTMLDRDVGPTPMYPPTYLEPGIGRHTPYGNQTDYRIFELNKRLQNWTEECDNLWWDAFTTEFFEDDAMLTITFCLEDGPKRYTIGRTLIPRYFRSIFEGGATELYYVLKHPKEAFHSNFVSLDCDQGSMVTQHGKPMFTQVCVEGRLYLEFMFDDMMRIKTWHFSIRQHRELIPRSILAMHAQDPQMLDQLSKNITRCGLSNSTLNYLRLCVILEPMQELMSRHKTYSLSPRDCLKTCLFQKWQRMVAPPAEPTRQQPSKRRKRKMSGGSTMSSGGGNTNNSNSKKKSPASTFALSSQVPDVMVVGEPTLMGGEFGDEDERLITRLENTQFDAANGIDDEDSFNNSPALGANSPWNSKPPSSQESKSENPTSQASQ
Sequence of UniProt Q13769 (Q13769 whole entry): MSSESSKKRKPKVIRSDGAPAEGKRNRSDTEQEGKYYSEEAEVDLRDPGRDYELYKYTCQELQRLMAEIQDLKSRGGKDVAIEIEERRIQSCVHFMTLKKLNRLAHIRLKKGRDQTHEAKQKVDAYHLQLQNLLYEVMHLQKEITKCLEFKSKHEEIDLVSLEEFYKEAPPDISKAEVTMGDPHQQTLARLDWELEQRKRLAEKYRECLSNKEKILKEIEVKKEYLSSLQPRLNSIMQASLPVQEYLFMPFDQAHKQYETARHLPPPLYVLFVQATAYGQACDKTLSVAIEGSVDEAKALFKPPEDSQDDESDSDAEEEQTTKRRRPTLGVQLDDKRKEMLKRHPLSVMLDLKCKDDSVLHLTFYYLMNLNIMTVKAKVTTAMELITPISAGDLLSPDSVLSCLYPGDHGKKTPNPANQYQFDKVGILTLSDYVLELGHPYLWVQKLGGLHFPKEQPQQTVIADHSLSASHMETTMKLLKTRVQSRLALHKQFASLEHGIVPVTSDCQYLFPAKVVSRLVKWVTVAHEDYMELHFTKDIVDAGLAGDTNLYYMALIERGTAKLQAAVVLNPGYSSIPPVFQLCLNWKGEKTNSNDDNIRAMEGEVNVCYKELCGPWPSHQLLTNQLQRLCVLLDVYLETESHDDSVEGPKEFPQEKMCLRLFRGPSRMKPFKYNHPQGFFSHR
Sequence of UniProt Q14444 (Q14444 whole entry): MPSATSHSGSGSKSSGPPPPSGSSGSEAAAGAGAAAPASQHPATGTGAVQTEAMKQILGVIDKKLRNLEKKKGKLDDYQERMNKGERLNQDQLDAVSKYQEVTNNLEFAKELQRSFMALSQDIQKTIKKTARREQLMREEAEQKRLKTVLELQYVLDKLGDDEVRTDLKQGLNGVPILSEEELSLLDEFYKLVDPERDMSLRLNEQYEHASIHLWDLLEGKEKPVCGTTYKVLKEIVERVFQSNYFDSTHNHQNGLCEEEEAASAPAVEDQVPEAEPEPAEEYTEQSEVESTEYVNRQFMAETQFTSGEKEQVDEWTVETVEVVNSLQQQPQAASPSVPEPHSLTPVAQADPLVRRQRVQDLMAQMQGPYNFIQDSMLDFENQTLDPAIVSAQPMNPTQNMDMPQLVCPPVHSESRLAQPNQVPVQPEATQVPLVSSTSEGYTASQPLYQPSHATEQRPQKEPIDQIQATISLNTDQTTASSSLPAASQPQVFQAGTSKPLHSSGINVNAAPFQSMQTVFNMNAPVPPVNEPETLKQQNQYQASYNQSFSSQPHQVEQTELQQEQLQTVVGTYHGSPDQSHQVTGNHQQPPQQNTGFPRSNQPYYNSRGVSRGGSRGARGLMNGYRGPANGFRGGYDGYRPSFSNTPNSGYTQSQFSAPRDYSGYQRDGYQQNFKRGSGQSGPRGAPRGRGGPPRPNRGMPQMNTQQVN
Sequence of UniProt Q86W42 (Q86W42 whole entry): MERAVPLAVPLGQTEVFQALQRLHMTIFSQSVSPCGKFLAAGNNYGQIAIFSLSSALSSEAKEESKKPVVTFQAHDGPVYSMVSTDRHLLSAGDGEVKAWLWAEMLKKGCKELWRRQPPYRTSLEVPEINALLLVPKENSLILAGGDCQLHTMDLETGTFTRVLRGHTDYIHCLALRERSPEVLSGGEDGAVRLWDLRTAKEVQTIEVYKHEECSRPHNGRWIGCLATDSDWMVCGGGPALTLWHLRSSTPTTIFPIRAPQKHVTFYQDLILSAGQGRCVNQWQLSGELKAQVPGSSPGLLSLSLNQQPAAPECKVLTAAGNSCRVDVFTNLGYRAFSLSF
Sequence of UniProt Q6UXH1 (Q6UXH1 whole entry): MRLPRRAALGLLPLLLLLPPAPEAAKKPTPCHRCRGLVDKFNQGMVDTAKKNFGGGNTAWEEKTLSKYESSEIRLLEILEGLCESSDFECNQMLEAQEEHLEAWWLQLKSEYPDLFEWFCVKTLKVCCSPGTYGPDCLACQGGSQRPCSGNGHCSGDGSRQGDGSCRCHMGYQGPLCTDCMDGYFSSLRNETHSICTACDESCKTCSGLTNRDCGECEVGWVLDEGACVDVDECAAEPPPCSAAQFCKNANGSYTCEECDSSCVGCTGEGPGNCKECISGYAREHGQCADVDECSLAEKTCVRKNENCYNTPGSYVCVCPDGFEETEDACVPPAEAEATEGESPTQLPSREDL

Regarding UniProt Q12789|Q12789-3, the NP40-soluble protein abundance worked out at 1.08 ± 0.051 (concentration: 0.1mM); 1.08 ± 0.093 (concentration: 0.5mM); 1.1 ± 0.1 (concentration: 1mM); 1.13 ± 0.09 (concentration: 2mM); 1.13 ± 0.1 (concentration: 4mM); 1.1 ± 0.077 (concentration: 6mM). The NP40-soluble protein abundance came to 1.1 ± 0.11 (concentration: 8mM) and 1.1 ± 0.11 (concentration: 10mM).
For the target NFXL1 (UniProt Q6ZNB6), the NP40-soluble protein abundance runs as follows: (concentration: 0.1mM) 1.04 ± 0.079; (concentration: 0.5mM) 1.09 ± 0.1; (concentration: 1mM) 1.05 ± 0.091; (concentration: 2mM) 1.11 ± 0.067; (concentration: 4mM) 1.13 ± 0.12; (concentration: 6mM) 1.16 ± 0.13. For the same target, the NP40-soluble protein abundance reads like this: (concentration: 8mM) 1.12 ± 0.12; (concentration: 10mM) 1.15 ± 0.11.
Take THOC5 (UniProt Q13769): the NP40-soluble protein abundance runs as follows: (concentration: 0.1mM) 1.18 ± 0.0098; (concentration: 0.5mM) 1.35 ± 0.093; (concentration: 1mM) 1.5 ± 0.18; (concentration: 2mM) 1.83 ± 0.36; (concentration: 4mM) 2.21 ± 0.56; (concentration: 6mM) 2.3 ± 0.66. Further, the NP40-soluble protein abundance was determined as 2.45 ± 0.77 (concentration: 8mM) and 2.37 ± 0.74 (concentration: 10mM).
With THOC2 (UniProt Q8NI27), the NP40-soluble protein abundance was found to be 1.14 ± 0.054 (concentration: 0.1mM); 1.33 ± 0.14 (concentration: 0.5mM); 1.39 ± 0.15 (concentration: 1mM); 1.72 ± 0.29 (concentration: 2mM); 2.05 ± 0.4 (concentration: 4mM); 2.18 ± 0.51 (concentration: 6mM). Also, the NP40-soluble protein abundance is, setting by setting: (concentration: 8mM) 2.23 ± 0.54; (concentration: 10mM) 2.16 ± 0.48.
As for MLKL (UniProt Q8NB16), the NP40-soluble protein abundance is 0.98 ± 0.044 (concentration: 0.1mM); 0.962 ± 0.052 (concentration: 0.5mM); 0.896 ± 0.062 (concentration: 1mM); 0.908 ± 0.035 (concentration: 2mM); 0.873 ± 0.047 (concentration: 4mM); 0.874 ± 0.032 (concentration: 6mM). Further, the NP40-soluble protein abundance runs as follows: (concentration: 8mM) 0.868 ± 0.045; (concentration: 10mM) 0.837 ± 0.024.
Consider UniProt Q86WQ0|Q86WQ0-2, for which the NP40-soluble protein abundance reads like this: (concentration: 0.1mM) 0.973 ± 0.06; (concentration: 0.5mM) 0.939 ± 0.017; (concentration: 1mM) 0.882 ± 0.094; (concentration: 2mM) 0.9 ± 0.082; (concentration: 4mM) 0.884 ± 0.14; (concentration: 6mM) 0.897 ± 0.096. In addition, the NP40-soluble protein abundance reads like this: (concentration: 8mM) 0.849 ± 0.13; (concentration: 10mM) 0.862 ± 0.099.
Consider “UniProt Q6UXH1|Q6UXH1-4|Q6UXH1-5|Q6UXH1-6”, for which the NP40-soluble protein abundance amounted to 0.968 ± 0.018 (concentration: 0.1mM); 0.941 ± 0.046 (concentration: 0.5mM); 1.03 ± 0.09 (concentration: 1mM); 0.959 ± 0.093 (concentration: 2mM); 0.935 ± 0.096 (concentration: 4mM); 0.959 ± 0.12 (concentration: 6mM). Also, the NP40-soluble protein abundance by setting is: (concentration: 8mM) 0.95 ± 0.061; (concentration: 10mM) 0.956 ± 0.088.
Take UniProt P63151|E5RJV1: the NP40-soluble protein abundance by setting is: (concentration: 0.1mM) 0.983 ± 0.037; (concentration: 0.5mM) 1.02 ± 0.071; (concentration: 1mM) 0.934 ± 0.068; (concentration: 2mM) 0.931 ± 0.083; (concentration: 4mM) 0.955 ± 0.079; (concentration: 6mM) 0.887 ± 0.071. Further, the NP40-soluble protein abundance reads like this: (concentration: 8mM) 0.92 ± 0.016; (concentration: 10mM) 0.8766 ± 0.0055.
Consider UniProt Q14444|Q14444-2, for which the NP40-soluble protein abundance was 0.95 ± 0.057 (concentration: 0.1mM); 0.994 ± 0.098 (concentration: 0.5mM); 1.06 ± 0.07 (concentration: 1mM); 1.01 ± 0.14 (concentration: 2mM); 1.02 ± 0.088 (concentration: 4mM); 1.11 ± 0.1 (concentration: 6mM). The NP40-soluble protein abundance runs as follows: (concentration: 8mM) 1.16 ± 0.057; (concentration: 10mM) 1.13 ± 0.11.
In the case of PDCD6IP (UniProt Q8WUM4), the NP40-soluble protein abundance by setting is: (concentration: 0.1mM) 0.945 ± 0.046; (concentration: 0.5mM) 0.957 ± 0.053; (concentration: 1mM) 0.943 ± 0.061; (concentration: 2mM) 0.889 ± 0.075; (concentration: 4mM) 0.873 ± 0.084; (concentration: 6mM) 0.895 ± 0.064. Besides, the NP40-soluble protein abundance runs as follows: (concentration: 8mM) 0.904 ± 0.053; (concentration: 10mM) 0.883 ± 0.07.
Consider UniProt Q8NCW5, for which the NP40-soluble protein abundance turned out to be 0.907 ± 0.084 (concentration: 0.1mM); 0.869 ± 0.041 (concentration: 0.5mM); 0.991 ± 0.083 (concentration: 1mM); 0.986 ± 0.055 (concentration: 2mM); 0.967 ± 0.085 (concentration: 4mM); 0.932 ± 0.08 (concentration: 6mM). The NP40-soluble protein abundance stood at 0.895 ± 0.11 (concentration: 8mM) and 0.969 ± 0.1 (concentration: 10mM).
With UniProt Q86W42|Q86W42-2, the NP40-soluble protein abundance by setting is: (concentration: 0.1mM) 1.21 ± 0.14; (concentration: 0.5mM) 1.35 ± 0.28; (concentration: 1mM) 1.46 ± 0.27; (concentration: 2mM) 1.87 ± 0.52; (concentration: 4mM) 2.27 ± 0.61; (concentration: 6mM) 2.29 ± 0.68. In addition, the NP40-soluble protein abundance amounted to 2.26 ± 0.54 (concentration: 8mM) and 2.31 ± 0.65 (concentration: 10mM).
Take RDH11 (UniProt Q8TC12): the NP40-soluble protein abundance runs as follows: (concentration: 0.1mM) 1 ± 0.014; (concentration: 0.5mM) 0.985 ± 0.024; (concentration: 1mM) 0.911 ± 0.034; (concentration: 2mM) 0.895 ± 0.051; (concentration: 4mM) 0.867 ± 0.048; (concentration: 6mM) 0.88 ± 0.015. The NP40-soluble protein abundance came out at 0.824 ± 0.084 (concentration: 8mM) and 0.782 ± 0.082 (concentration: 10mM).
Take LDB1 (UniProt Q86U70): the NP40-soluble protein abundance reads like this: (concentration: 0.1mM) 1.066 ± 0.0088; (concentration: 0.5mM) 1.04 ± 0.05; (concentration: 1mM) 1 ± 0.056; (concentration: 2mM) 0.989 ± 0.024; (concentration: 4mM) 0.938 ± 0.043; (concentration: 6mM) 0.951 ± 0.021. Besides, the NP40-soluble protein abundance (concentration: 8mM) was 0.968 ± 0.047 and the NP40-soluble protein abundance (concentration: 10mM) is 0.931 ± 0.036.
